This is an account of results in PubChem BioAssay (NCI).

About 83,000 compounds went through this panel and 20% of them were active in at least one assay; those are over-represented in the sample as a whole.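 Treatment: one concentration, 48 hours, 96-well format. Scoring: percent growth, with anything below 10 considered active.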 Values without a mark were called inactive. Activity calls are given as the source filed them.

Test systems include HCT-15 colon; HT29 colon; SNB-75 CNS; SNB-19 CNS; U251 CNS; PC-3 prostate; SK-MEL-5 melanoma; UACC-62 melanoma; LOX IMVI melanoma; SK-MEL-28 melanoma; SK-MEL-2 melanoma; EKVX NSCLC; SN12C renal; UO-31 renal; TK-10 renal; ACHN renal; CAKI-1 renal; A498 renal; CCRF-CEM leukemia; MOLT-4 leukemia.
Holding throughout (experiment): NCI-60 one-dose screen, 48 h (100 = growth as untreated, 0 = no growth, -100 = all killed)
What all share (conditions): 10 µM unless noted

In the case of `N#C/C(=N\Nc1ccc(Cl)cc1)C(=O)Nc1cc(-c2ccccc2)nn1-c1ccccc1`, the growth was 9.38% (active) with HCT-15 colon; 34.1% in the assay on HT29 colon; 62.1% in the assay on SNB-75 CNS; 30.4% with SNB-19 CNS; 23.1% in the assay on U251 CNS; 6.71% (active) with PC-3 prostate. For the same compound, the growth in the assay on SK-MEL-5 melanoma was -31% (active); with UACC-62 melanoma, 3.27% (active); in the assay with LOX IMVI melanoma it was 73.5%; in the assay on SK-MEL-28 melanoma it was 38.6%; with SK-MEL-2 melanoma, 10.5%; with EKVX NSCLC, 24.4%. For the same compound, the growth was 0.137% (active) in the assay on SN12C renal; 47.1% in the assay on UO-31 renal; 28.6% in the assay with TK-10 renal; 33.9% in the assay with ACHN renal; 21.5% in the assay with CAKI-1 renal; 3.5% (active) with A498 renal. Moreover, the growth in the assay on CCRF-CEM leukemia was 15.3%; in the assay with MOLT-4 leukemia, 26.1%.
Turning to `CCNC(=O)Oc1ccc(/C(=C(/C)Cc2ccc(OC)cc2)c2ccc(OCCN(CC)CC)cc2)cc1`, the growth is 2.84% (active) in the assay with HCT-15 colon; -42.2% (active) in the assay with HT29 colon; 80.8% in the assay with SNB-75 CNS; 74.5% in the assay on SNB-19 CNS; 33.9% with U251 CNS; 56.5% with PC-3 prostate. Besides, the growth in the assay with SK-MEL-5 melanoma is -97.1% (active); in the assay with UACC-62 melanoma, -16.4% (active); with LOX IMVI melanoma it was -75.2% (active); with SK-MEL-28 melanoma it was -60% (active); in the assay on SK-MEL-2 melanoma, 86.5%; with EKVX NSCLC, 69.6%. Besides, the growth with SN12C renal is 68.6%; in the assay with UO-31 renal, 43.1%; with TK-10 renal it was 65.9%; in the assay with ACHN renal it was 81.5%; in the assay with CAKI-1 renal it was 61.4%; in the assay on A498 renal, 80%. For the same compound, the growth was 35.6% in the assay on CCRF-CEM leukemia and 14.7% in the assay with MOLT-4 leukemia.
Regarding `COc1cccc(NC(=O)c2sc3nc(C)c(C(O)c4ccccc4)cc3c2N)c1` (stereo not given), the growth is 14.6% in the assay on HCT-15 colon; 13.3% in the assay on HT29 colon; 54.2% with SNB-75 CNS; 27.6% in the assay on SNB-19 CNS; 8.92% (active) in the assay on U251 CNS; 23.5% with PC-3 prostate. The growth in the assay on SK-MEL-5 melanoma is -17.2% (active); in the assay with UACC-62 melanoma, 32%; with LOX IMVI melanoma, 36.1%; with SK-MEL-28 melanoma, 64.9%; with SK-MEL-2 melanoma it was 37.8%; in the assay on EKVX NSCLC it was 47.7%. Moreover, the growth in the assay with SN12C renal is 18.5%; in the assay on UO-31 renal it was 48%; in the assay on TK-10 renal, 50.8%; in the assay with ACHN renal, 30.9%; in the assay with CAKI-1 renal it was 35.1%; with A498 renal, -0.498% (active). The growth was 14.3% in the assay with CCRF-CEM leukemia and 11.8% in the assay with MOLT-4 leukemia.
Consider `O=C(NNC(=S)Nc1ccccc1)c1ccncc1`, for which the growth in the assay on HCT-15 colon is 101%; in the assay on HT29 colon, 99.6%; in the assay on SNB-75 CNS, 102%; with SNB-19 CNS it was 110%; with U251 CNS, 105%; in the assay on PC-3 prostate, 90.1%. Besides, the growth in the assay with SK-MEL-5 melanoma was 109%; with UACC-62 melanoma, 109%; with LOX IMVI melanoma, 101%; in the assay with SK-MEL-28 melanoma it was 115%; in the assay on SK-MEL-2 melanoma, 94.3%; with EKVX NSCLC, 117%. Moreover, the growth in the assay with SN12C renal is 109%; in the assay on UO-31 renal, 84%; in the assay with TK-10 renal, 102%; in the assay with ACHN renal, 103%; in the assay on CAKI-1 renal it was 133%; in the assay on A498 renal, 124%. Besides, the growth in the assay on CCRF-CEM leukemia was 93.7%; in the assay with MOLT-4 leukemia it was 104%.
As for `O=C1C(=C(O)c2ccccc2)C(=O)c2ccccc21`, the growth in the assay with HCT-15 colon is 102%; in the assay with HT29 colon, 109%; in the assay with SNB-75 CNS it was 76.5%; in the assay on SNB-19 CNS it was 98.1%; in the assay with U251 CNS, 109%; in the assay on PC-3 prostate it was 94.5%. Also, the growth in the assay with SK-MEL-5 melanoma was 107%; with UACC-62 melanoma, 96%; with LOX IMVI melanoma, 99%; in the assay on SK-MEL-28 melanoma, 105%; with SK-MEL-2 melanoma, 105%; in the assay with EKVX NSCLC it was 104%. For the same compound, the growth with SN12C renal is 102%; in the assay on UO-31 renal it was 85.5%; with TK-10 renal, 111%; in the assay with ACHN renal it was 103%; in the assay with CAKI-1 renal, 92.9%; in the assay on A498 renal, 123%. For the same compound, the growth is 73.7% with CCRF-CEM leukemia and 116% in the assay on MOLT-4 leukemia.
Take `O=C1C(Nc2ccc(Cl)cc2)=C(I)C(=O)c2ncccc21`: the growth in the assay with HCT-15 colon was -40.4% (active); with HT29 colon, 43.1%; in the assay on SNB-75 CNS it was 19.4%; in the assay on SNB-19 CNS it was 69.3%; in the assay with U251 CNS it was 30.3%; in the assay on PC-3 prostate it was 37.1%. Further, the growth in the assay with SK-MEL-5 melanoma was -39.8% (active); in the assay with UACC-62 melanoma it was -7.27% (active); in the assay with LOX IMVI melanoma, -68.6% (active); in the assay on SK-MEL-28 melanoma it was 39%; with SK-MEL-2 melanoma, 70%; in the assay with EKVX NSCLC, 62.2%. In addition, the growth was -22.1% (active) with SN12C renal; -51% (active) in the assay on UO-31 renal; 47.5% in the assay with TK-10 renal; -98.8% (active) with ACHN renal; -17% (active) with CAKI-1 renal; 99.6% in the assay on A498 renal. Further, the growth is 6.74% (active) in the assay on CCRF-CEM leukemia and -1.19% (active) in the assay with MOLT-4 leukemia.
